Bioassay records: PubChem, The Scripps Research Institute Molecular Screening Center
Only a selection was taken, and hits are over-represented in it overall.
TTR transcr act: TTR transcription activators in neuroblastoma reporter cells, primary screen, cell-based, luminescence, SH-SY5Y, TTR promoter Gaussia luciferase; 100% = recombinant luciferase protein wells; 92,000 compounds, 1.3% hits; activation, % at 16.7 µM; AID 1117267, 2014;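 active = activation above the mean of all tested compounds plus 3 SD, cut at about 9.5% in these data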;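 note: cells exposed to compounds for one day before reading; 0% = median of all test compound wells on the plate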
TTR inh HuH7: TTR promoter reporter inhibitors in hepatoma cells, counter-screen for TTR transcription activator project, cell-based, luminescence, HuH7 hepatoma | shares compounds with TTR transcr act | HuH7 TTR promoter-Gaussia luciferase reporter | inhibition, % at 16.7 µM | 1,100 compounds, 4% hits | AID 1117279, 2014;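 active = average inhibition above the solvent-only control wells' mean plus 3 SD, cut at about 15% in these data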;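 note: 0% = cells with DMSO only and 100% = cells with inhibitor control FD; inhibitors lower well luminescence so higher value means more inhibition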
TTR up confirm: TTR transcription activators, retest, confirmation, cell-based, luminescence, SH-SY5Y, triplicate; shares compounds with TTR transcr act; SHSY5Y TTR promoter Gaussia luciferase; 100% = purified Lucia enzyme wells, no cells; activation, % at 16.7 µM; 1,100 tested, under 10 active;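 active = mean activation above a set limit taken from the earlier primary screen, cut at about 11% in these data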;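 note: 0% = DMSO-treated cells and 100% = recombinant Lucia luciferase without cells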
Active calls of the source: *.

SMILES	TTR transcr act	others
CCOc1ccc(C(NC(=O)/C=C/c2ccco2)c2ccc(OC)c(OC)c2)cc1 (configuration not stated)	0
CCS(=O)(=O)N1CCN=C1SCc1ccccc1	-2
COc1ccc(NC(=O)Cn2c(=O)n(CC3CCCO3)c(=O)c3cc(OC)c(OC)cc32)c(OC)c1 (configuration not stated)	0
CCN(CC)CCOCCOc1ccccc1F	-1
O=C(O)Cc1n[nH]c(=O)c2ccccc12	5
C=CCOc1cccn2c(N(C)C(=O)c3ccc(OC)cc3)c(CC)nc12	-1
CN(C)C=Nc1nonc1-c1ccccc1	11*	TTR inh HuH7=-8;TTR up confirm=0
CC(C)NC(=O)Nc1ccc2c(c1)C(=O)N([C@H](C)CO)C[C@H](C)[C@@H](CN(C)S(=O)(=O)c1ccc(F)cc1)O2	1
COC(CNC(=O)[C@H](Cc1ccccc1)NC(C)(C)C(=O)NC1CCCCC1)OC	-2
